Hit rate of the full screen: of about 5,500 compounds, about 2,000 (36%) were called active. About 18% were inconclusive and are not listed. Rule as the data show it: active = normalized growth mostly below about 0.91 (no sharp cut-off); inconclusive = no clear call, values can overlap the other calls; inactive = mostly above about 0.92. Some of the results follow.
Assay: chemical genetic growth profiling, strain panel (AID 1159580);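 also: tested at 20 µM; growth read once vehicle control cultures reached saturation at 30 °C; 1 = growth at the plate median or of vehicle wells; lower values mean less growth of the strain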
Conditions: growth OD

Measured: normalized growth

COc1ccc(-c2cc(=O)c3c(O)cc(O)cc3o2)cc1
active: S. cerevisiae deletion strains, locus YLR113W, strain HOG1, active compounds read low 0.694 | S. cerevisiae deletion strains, locus YNL183C, strain NPR1, active compounds read low 0.784 | S. cerevisiae deletion strains, locus YPL256C, strain CLN2, active compounds read low 0.756
inactive: S. cerevisiae deletion strains, locus YJR075W, strain HOC1, active compounds read low 0.976 | S. cerevisiae deletion strains, locus YKL009W, strain mrt4, active compounds read low 0.94 | S. cerevisiae deletion strains, locus YKL068W, active compounds read low 0.979 | S. cerevisiae deletion strains, locus YKL085W, strain MDH1 (second series), active compounds read low 0.98 | S. cerevisiae deletion strains, locus YKL085W, strain MDH1, active compounds read low 0.98 | S. cerevisiae deletion strains, locus YKL160W, strain elf1, active compounds read low 0.928 | S. cerevisiae deletion strains, locus YKL190W, strain CNB1, active compounds read low 0.985 | S. cerevisiae deletion strains, locus YKR001C, strain vps1, active compounds read low 0.991 | S. cerevisiae deletion strains, locus YKR026C, strain gcn3, active compounds read low 0.994 | S. cerevisiae deletion strains, locus YKR091W, strain srl3, active compounds read low 0.997 | S. cerevisiae deletion strains, locus YLL001W, strain dnm1, active compounds read low 0.954 | S. cerevisiae deletion strains, locus YLL026W, active compounds read low 0.997 | S. cerevisiae deletion strains, locus YLL041C, strain sdh2, active compounds read low 0.996 | S. cerevisiae deletion strains, locus YLR027C, strain aat2, active compounds read low 0.97 | S. cerevisiae deletion strains, locus YLR039C, strain RIC1, active compounds read low 0.975 | S. cerevisiae deletion strains, locus YLR058C, strain SHM2, active compounds read low 0.998 | S. cerevisiae deletion strains, locus YLR102C, strain apc9, active compounds read low 0.984 | S. cerevisiae deletion strains, locus YLR221C, strain rsa3, active compounds read low 0.986 | S. cerevisiae deletion strains, locus YLR258W, strain gsy2, active compounds read low 0.97 | S. cerevisiae deletion strains, locus YLR262C, strain YPT6 (second series), active compounds read low 0.908 | S. cerevisiae deletion strains, locus YLR262C, strain YPT6, active compounds read low 0.92 | S. cerevisiae deletion strains, locus YLR268W, strain sec22, active compounds read low 0.985 | S. cerevisiae deletion strains, locus YLR320W, strain mms22, active compounds read low 0.97 | S. cerevisiae deletion strains, locus YLR330W, strain CHS5, active compounds read low 0.989 | S. cerevisiae deletion strains, locus YLR342W, strain FKS1 (second series), active compounds read low 1.11 | S. cerevisiae deletion strains, locus YLR342W, strain FKS1, active compounds read low 1.01 | S. cerevisiae deletion strains, locus YLR357W, strain rsc2, active compounds read low 1.01 | S. cerevisiae deletion strains, locus YLR370C, strain arc18, active compounds read low 0.98 | S. cerevisiae deletion strains, locus YLR371W, strain rom2, active compounds read low 0.99 | S. cerevisiae deletion strains, locus YLR384C, strain iki3, active compounds read low 1.02 | S. cerevisiae deletion strains, locus YLR418C, strain cdc73, active compounds read low 0.957 | S. cerevisiae deletion strains, locus YML016C, strain PPZ1, active compounds read low 1.02 | S. cerevisiae deletion strains, locus YML032C, strain rad52, active compounds read low 1 | S. cerevisiae deletion strains, locus YML120C, strain ndi1, active compounds read low 0.952 | S. cerevisiae deletion strains, locus YML124C, strain tub3, active compounds read low 0.99 | S. cerevisiae deletion strains, locus YMR058W, strain fet3, active compounds read low 0.983 | S. cerevisiae deletion strains, locus YMR078C, strain ctf18, active compounds read low 0.981 | S. cerevisiae deletion strains, locus YMR125W, strain sto1, active compounds read low 0.979 | S. cerevisiae deletion strains, locus YMR129W, active compounds read low 0.991 | S. cerevisiae deletion strains, locus YMR205C, strain PFK2, active compounds read low 0.968 | S. cerevisiae deletion strains, locus YMR223W, strain ubp8, active compounds read low 0.982 | S. cerevisiae deletion strains, locus YMR231W, strain pep5, active compounds read low 1.01 | S. cerevisiae deletion strains, locus YMR263W, strain SAP30, active compounds read low 0.975 | S. cerevisiae deletion strains, locus YMR307W, strain GAS1, active compounds read low 1.21 | S. cerevisiae deletion strains, locus YNL067W, strain RPL9B, active compounds read low 0.946 | S. cerevisiae deletion strains, locus YNL071W, strain lat1, active compounds read low 0.952 | S. cerevisiae deletion strains, locus YNL209W, strain ssb2, active compounds read low 0.967 | S. cerevisiae deletion strains, locus YNL233W, strain BNI4, active compounds read low 0.984 | S. cerevisiae deletion strains, locus YNL248C, strain rpa49, active compounds read low 1.03 | S. cerevisiae deletion strains, locus YNL250W, strain rad50, active compounds read low 0.966 | S. cerevisiae deletion strains, locus YNL271C, strain bni1, active compounds read low 0.98 | S. cerevisiae deletion strains, locus YNL298W, strain CLA4, active compounds read low 0.994 | S. cerevisiae deletion strains, locus YNL307C, strain MCK1, active compounds read low 0.978 | S. cerevisiae deletion strains, locus YNL322C, strain KRE1 (second series), active compounds read low 0.984 | S. cerevisiae deletion strains, locus YNR049C, strain mso1, active compounds read low 0.994 | S. cerevisiae deletion strains, locus YNR052C, strain pop2, active compounds read low 0.973 | S. cerevisiae deletion strains, locus YOL012C, strain htz1 0.966 | S. cerevisiae deletion strains, locus YOL147C, strain pex11, active compounds read low 0.99 | S. cerevisiae deletion strains, locus YOR001W, strain rrp6, active compounds read low 1 | S. cerevisiae deletion strains, locus YOR061W, strain CKA2, active compounds read low 0.991 | S. cerevisiae deletion strains, locus YOR069W, strain VPS5, active compounds read low 1 | S. cerevisiae deletion strains, locus YOR070C, strain gyp1, active compounds read low 0.968 | S. cerevisiae deletion strains, locus YOR080W, strain dia2, active compounds read low 1 | S. cerevisiae deletion strains, locus YOR083W, strain WHI5, active compounds read low 0.917 | S. cerevisiae deletion strains, locus YOR106W, strain vam3, active compounds read low 0.93 | S. cerevisiae deletion strains, locus YOR136W, strain idh2, active compounds read low 0.984 | S. cerevisiae deletion strains, locus YOR144C, strain elg1, active compounds read low 1 | S. cerevisiae deletion strains, locus YOR184W, strain ser1, active compounds read low 0.978 | S. cerevisiae deletion strains, locus YOR231W, strain MKK1, active compounds read low 0.869 | S. cerevisiae deletion strains, locus YOR265W, strain rbl2, active compounds read low 0.984 | S. cerevisiae deletion strains, locus YOR270C, strain vph1, active compounds read low 0.95 | S. cerevisiae deletion strains, locus YOR290C, strain snf2, active compounds read low 0.868 | S. cerevisiae deletion strains, locus YOR316C, strain cot1, active compounds read low 0.987 | S. cerevisiae deletion strains, locus YPL051W, strain arl3, active compounds read low 0.963 | S. cerevisiae deletion strains, locus YPL055C, strain LGE1, active compounds read low 0.982 | S. cerevisiae deletion strains, locus YPL078C, strain atp4, active compounds read low 0.92 | S. cerevisiae deletion strains, locus YPL106C, strain sse1, active compounds read low 0.946 | S. cerevisiae deletion strains, locus YPL240C, strain hsp82, active compounds read low 0.994 | S. cerevisiae deletion strains, locus YPL241C, strain CIN2, active compounds read low 0.999 | S. cerevisiae deletion strains, locus YPR119W, strain clb2, active compounds read low 0.983 | S. cerevisiae deletion strains, locus YPR141C, strain kar3, active compounds read low 0.985 | S. cerevisiae deletion strains, locus YPR163C, strain tif3, active compounds read low 0.991 | S. cerevisiae deletion strains, locus YPR167C, strain met16, active compounds read low 0.985 | S. cerevisiae deletion strains, strain wtn01, active compounds read low 1 | S. cerevisiae strains, strain wild type, active compounds read low 0.991
